Test results: paper PMC4336329 (PLoS ONE, 2015)
The campaign covered roughly 310,000 compounds. About 14,000 (4.5%) showed an effect of 50% or more. Effects have a minus sign here. The list comes from a sample in which strong results are over-represented; it also holds similar structures and randomly drawn compounds.

target: human ether-à-go-go-related gene (hERG) potassium channel (human, UniProt Q12809); assay: primary screen, population patch clamp on CHO cells stably expressing hERG; higher = less effect of the substance
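Further: peak tail current of the secondary pulse compared with the same well before compound.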

Chain of human ether-à-go-go-related gene (hERG) potassium channel (Q12809 whole entry, looked up): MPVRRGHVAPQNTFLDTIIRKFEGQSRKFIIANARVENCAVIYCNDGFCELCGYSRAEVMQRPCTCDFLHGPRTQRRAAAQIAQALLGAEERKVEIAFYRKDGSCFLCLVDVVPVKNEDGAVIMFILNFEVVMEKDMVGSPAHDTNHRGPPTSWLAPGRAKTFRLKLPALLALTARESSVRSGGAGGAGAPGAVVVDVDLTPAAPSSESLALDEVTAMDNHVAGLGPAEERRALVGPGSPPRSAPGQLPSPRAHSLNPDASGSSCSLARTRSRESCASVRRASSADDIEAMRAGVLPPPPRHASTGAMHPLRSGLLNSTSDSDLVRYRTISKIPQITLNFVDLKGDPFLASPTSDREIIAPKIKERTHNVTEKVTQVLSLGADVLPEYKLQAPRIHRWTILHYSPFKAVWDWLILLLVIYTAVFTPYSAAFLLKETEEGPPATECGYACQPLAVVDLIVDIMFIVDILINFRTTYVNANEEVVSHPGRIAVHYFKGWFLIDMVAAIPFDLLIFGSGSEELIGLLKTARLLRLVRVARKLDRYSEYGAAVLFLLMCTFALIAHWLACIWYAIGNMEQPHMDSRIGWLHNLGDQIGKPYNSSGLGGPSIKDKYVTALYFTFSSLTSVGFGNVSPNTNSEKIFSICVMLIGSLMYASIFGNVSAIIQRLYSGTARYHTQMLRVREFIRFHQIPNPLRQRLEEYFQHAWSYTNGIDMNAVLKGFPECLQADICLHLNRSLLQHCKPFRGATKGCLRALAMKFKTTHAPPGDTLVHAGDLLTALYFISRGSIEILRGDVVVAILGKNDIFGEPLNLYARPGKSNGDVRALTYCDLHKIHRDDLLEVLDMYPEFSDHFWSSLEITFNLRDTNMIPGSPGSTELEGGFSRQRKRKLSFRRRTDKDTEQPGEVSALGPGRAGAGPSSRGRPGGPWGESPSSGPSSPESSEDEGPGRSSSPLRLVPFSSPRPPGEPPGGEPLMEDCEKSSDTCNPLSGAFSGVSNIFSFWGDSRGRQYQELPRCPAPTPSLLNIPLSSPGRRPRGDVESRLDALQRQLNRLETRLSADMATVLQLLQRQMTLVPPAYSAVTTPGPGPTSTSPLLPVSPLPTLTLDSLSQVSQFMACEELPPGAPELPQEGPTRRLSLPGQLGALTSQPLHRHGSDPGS

| Structure (SMILES) | hERG current change (%, negative = inhibition) at 10uM [%] |
| --- | --- |
| CCC(Sc1nc2ccccc2c(=O)n1CCN1CCOCC1)C(=O)NCc1cccnc1 (stereo not shown) | -37 |
| CCN(CC)CCCN1C=C2C(=O)C(C)(OC(=O)CCc3ccccc3)C(=O)C=C2C=C1c1ccc(C#N)cc1 (stereo not shown) | -37.6 |
| O=C1c2ccccc2C(=O)N1c1ccc(S(=O)(=O)N2CCCCC2)cc1 | 15.4 |
| Fc1ccc(Cn2nnnc2CN2CCC(n3nnc4cc(C(F)(F)F)ccc43)CC2)cc1 | -69.6 |
| COc1ccc(S(=O)(=O)Cc2ccc(C(=O)NCC(OC)OC)o2)cc1 | 17.4 |
| O=c1c(-c2ccc(O)cc2O)coc2cc(O)cc(O)c12 | -4.59 |
| CCCCc1ccc(NC(=O)CSc2nc(=O)n(CCN3CCOCC3)c3c2CCC3)cc1 | -66.5 |
| COc1ccc(S(N)(=O)=O)cc1C(=O)NCCCN1CCN(c2cccc(Cl)c2)CC1.CS(=O)(=O)O | -23.9 |
| O=C(CCCC(=O)N(CC(=O)NC1CCCC1)c1ccc(F)c(Cl)c1)Nc1ccccn1 | -9.24 |
| COc1ccccc1N1CCN(C(CNS(=O)(=O)c2ccccc2)c2cccnc2)CC1 (stereo not shown) | -7.98 |
| CCCCN(CCCC)CC(O)COc1ccccc1C(=O)Nc1ccccc1 (stereo not shown) | -98.7 |
| COc1ccc(/C=N/NC(C)(C)C)c(OC)c1.Cl | 12.3 |
| O=C(COC(=O)c1ccc(O)cc1)Nc1ccc2[nH]c(=O)[nH]c2c1 | 2.48 |
| CSc1ccccc1NC(=O)Cc1ccc(Br)cc1 | -10.2 |
| NC12CC3CC(C1)CC(CO)(C3)O2 | 8.54 |
| O=C(CN1CCN(S(=O)(=O)c2ccc(Br)cc2)CC1)Nc1ccccc1F | -62.5 |
| COC(=O)c1ccc(NC(=O)COc2ccc(S(=O)(=O)N3CCCCC3)cc2)cc1 | -9.57 |
| Cc1cccc(-n2ccnc2CN2CCC(CO)(Cc3ccccc3)CC2)c1 | -50.1 |
| CCOc1ccc2[nH]c3c(NCCC(C)C)ncnc3c2c1 | 7.2 |
| CC(C)(C)NC(=O)C(Cc1ccccc1)N1C(=O)c2ccccc2C1=O (stereo not shown) | 6.68 |
| CCc1nccn1CCC(=O)N1CCc2c([nH]c3ccccc23)C1CC(C)C (stereo not shown) | -53.9 |
| CCOc1cccc2sc(N(CCN(C)C)C(=O)c3ccc(Br)s3)nc12.Cl | -30.3 |

| Structure (SMILES) | hERG current change (%, negative = inhibition) at 10uM [%] |
| --- | --- |
| O=S(=O)(c1ccc(N2CCCCCC2)nc1)N1CCCC1 | 17.2 |
| CC(C)=C1C2CCC1C1C(=O)N(c3nccs3)C(=O)C21 (stereo not shown) | 33 |
| OCCN1CCOCCOc2ccccc2OCCOCC1 | 1.57 |
| COc1ccc(Cn2nnnc2CN(CCCN2CCOCC2)Cc2cc3cc(OC)ccc3[nH]c2=O)cc1 | -42.7 |
| COc1ccc(NC(=O)NCCN2CCN(c3cc(OC)ccc3OC)CC2)cc1 | -2.75 |
| O=C(NCCCN1CCCCCC1)C1CC(=O)N(C2CCCC2)C1 (stereo not shown) | 5.99 |
| COC(=O)c1ccc(OCC2c3cc(OC)c(OC)cc3CCN2C(=O)C2CC2)cc1 (stereo not shown) | -56.3 |
| Cc1nc(=O)c(-c2ccccc2)c(C)n1-c1ccc(O)cc1 | 9.6 |
| CNC(=O)[C@@H]1C[C@H]1[C@@H](NC(=O)OCc1ccccc1)c1ccccc1 | -48.3 |
| COCCN(Cc1nc(-c2ccc(-c3ccccc3)cc2)oc1C)C(C)C | -71.4 |
| C/C(=N\NC(=O)CNC(=O)c1cccs1)c1ccc(Cl)c(Cl)c1 | -2.25 |
| COC(=O)Cn1c2ccc(Cl)cc2c2nc(C)sc21 | 5.43 |
| COc1ccc(OC)c(CNc2ccc3c(c2)nc(C)n3C)c1 | -68.4 |
| O=C(NCc1cccnc1)/C(=C/c1ccc(-c2cccc(C(F)(F)F)c2)o1)NC(=O)c1ccccc1 | -74.1 |
| Br.O=C1SC(SC(=Nc2ccccc2)Nc2ccccc2)C(=O)N1c1ccccc1 (stereo not shown) | 11.1 |
| NC(=O)NC(=O)COC(=O)c1cccc(S(=O)(=O)N2CCCCCC2)c1 | -21.4 |
| COc1ccc(-c2noc(CCC(=O)NCCc3ccccc3)n2)cc1 | 20.9 |
| Cc1oc(C(C)(C)C)cc1C(=O)N1CCN(c2ccc(C(F)(F)F)cn2)CC1 | -5.33 |
| COc1ccc(OC)c(Nc2cc(C)nc3ccccc23)c1 | -57.6 |
| COC(=O)C1=C(C)N(CCCC(=O)O)C(=O)NC1c1cccc2ccccc12 (stereo not shown) | 5.92 |
| Cc1ccsc1C(=O)c1sccc1C | -3.08 |
